# KCNQ2 enhance = potentiators of rat KCNQ2 potassium channel. Potassium voltage-gated channel subfamily KQT member 2 (Rattus norvegicus), O88943. CHO-K1 KCNQ2, FluxOR thallium flux fluorescence; hits give high values. B-score at 10 µM. 0.54% of 310,000 active;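 active = fluorescence ratio B-score at least 3 SD of library B-scores, with initial fluorescence B-score within 3 of them, cut at about 5.3 in these data; same plate scores as AID 2156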;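 also: B-score of peak minus minimum over baseline fluorescence ratio after K+ and Tl+ stimulus; positive B-score means potentiation of KCNQ2 with more thallium influx and brighter signal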
# Target sequence (O88943 whole entry, looked up): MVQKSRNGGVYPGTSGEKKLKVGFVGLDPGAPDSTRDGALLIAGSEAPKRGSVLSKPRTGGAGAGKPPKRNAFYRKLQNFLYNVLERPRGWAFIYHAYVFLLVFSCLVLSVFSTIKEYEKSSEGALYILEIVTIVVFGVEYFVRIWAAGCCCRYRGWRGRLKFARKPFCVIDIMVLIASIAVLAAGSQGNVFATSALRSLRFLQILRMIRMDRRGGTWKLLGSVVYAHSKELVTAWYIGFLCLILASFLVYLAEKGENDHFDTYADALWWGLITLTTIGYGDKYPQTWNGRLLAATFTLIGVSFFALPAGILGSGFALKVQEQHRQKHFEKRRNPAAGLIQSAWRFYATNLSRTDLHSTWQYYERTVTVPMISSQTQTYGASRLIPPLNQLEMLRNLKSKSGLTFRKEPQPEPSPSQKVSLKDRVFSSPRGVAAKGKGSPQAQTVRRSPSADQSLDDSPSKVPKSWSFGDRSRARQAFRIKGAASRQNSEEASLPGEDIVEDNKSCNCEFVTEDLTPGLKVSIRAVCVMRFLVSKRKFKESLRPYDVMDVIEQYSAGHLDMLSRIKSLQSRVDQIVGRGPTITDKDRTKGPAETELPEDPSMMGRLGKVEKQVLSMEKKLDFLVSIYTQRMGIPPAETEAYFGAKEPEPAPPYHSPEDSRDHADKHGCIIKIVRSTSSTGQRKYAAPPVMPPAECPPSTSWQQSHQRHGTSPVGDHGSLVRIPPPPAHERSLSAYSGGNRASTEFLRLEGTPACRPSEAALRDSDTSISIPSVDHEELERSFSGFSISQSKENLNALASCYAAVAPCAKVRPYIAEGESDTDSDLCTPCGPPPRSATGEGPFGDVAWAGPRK
# KCNQ2 inh = rat KCNQ2 potassium channel inhibitors, primary screen, cell-based, CHO-K1, FluxOR thallium flux, B-score. Potassium voltage-gated channel subfamily KQT member 2 (Rattus norvegicus), O88943. 20 min; hits give low values. B-score at 10 µM. 1.1% of 310,000 active;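 active = fluorescence ratio B-score at most minus 3 library SDs, with starting brightness B-score within 2 library SDs, cut at about -5.5 in these data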
# Kir21 confirm = mouse Kir2.1 channel blockers, retest, confirmation, cell-based, FluxOR thallium flux, duplicate; shares compounds with KCNQ2 enhance; Kir2.1-expressing cells, FluxOR thallium flux fluorescence; hits give low values; Tl flux remaining, % of negative control (hits give low values), % at 10 µM; 41% of 2,300 active;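 active = Primary-screen hit whose thallium flux fell at least 3 control SD below untreated wells in both duplicates, with normal baseline fluorescence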
# HEK293 Tl flux = alters thallium flux in parental HEK293 cells, Kir2.1 counter-screen | shares compounds with KCNQ2 enhance | FluxOR thallium flux fluorescence; 0% = unstimulated blank wells | FluxOR signal as % of negative control (100 = no effect), % at 10 µM | 19% of 2,300 active;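 active = dye signal at least 3 control SD above or below untreated wells in both duplicates, raw fluorescence within 3, either direction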;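 also: percent is based on the flux ratio of peak minus minimum fluorescence over baseline F0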
# CHO-K1 ctr = nonspecific thallium flux increase in parental CHO-K1, confirmation, counter-screen for KCNQ2 potentiator project, cell-based, FluxOR thallium flux, duplicate. shares compounds with KCNQ2 enhance. parental CHO-K1 cells, FluxOR thallium flux fluorescence; zero = vehicle mean+3SD, 100% = vehicle-minus-blank window. activity increase over 3SD of controls, % at 10 µM. 43% of 1,200 active;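 active = signal rise of at least 3 SD above the untreated control mean, in both duplicate wells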;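 also: counter screen of KCNQ2 potentiator hits so any rise reflects channel-independent effects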
# KCNQ1 pot spec = human KCNQ1 channel potentiation off-target, confirmation, selectivity assay for KCNQ2 potentiator project, cell-based, CHO, FluxOR thallium flux; activation over 3SD threshold, % at 10 µM; CHO KCNQ1 stable, FluxOR thallium flux fluorescence; beyond 3SD, as % of vehicle-control signal; AID 2283, 2010; 28% of 1,200 active; shares compounds with KCNQ2 enhance;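 active = fluorescence ratio rise of at least 3 SD of vehicle wells above their mean, in both replicate wells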
# KCNQ2 pot conf = rat KCNQ2 channel potentiators, confirmation, cell-based, CHO, FluxOR thallium flux, duplicate. 68% of 1,200 active. shares compounds with KCNQ2 enhance. potentiation, less the hit threshold, % at 10 µM. CHO-KCNQ2 cells, FluxOR thallium flux fluorescence;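 active = fluorescence ratio rising 3 SD or more over the vehicle control mean in both replicates, plus primary screen hit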;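 also: peak minus minimum thallium fluorescence divided by baseline after K/Tl stimulus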
# Kir2-1 sel = mouse Kir2.1 channel activation off-target, confirmation, selectivity assay for KCNQ2 potentiator project, cell-based, HEK293, FluxOR thallium flux. shares compounds with KCNQ2 enhance. HEK293 Kir2.1, FluxOR thallium flux fluorescence. activity over 3SD threshold, % at 10 µM. 2% of 1,200 active. AID 2345, 2010;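 active = fluorescence ratio rise of at least 3 SD above the vehicle-control mean, seen in both replicates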
# KCNQ2 W236L pot = potentiators of retigabine-insensitive KCNQ2 W236L, mechanism study for KCNQ2 potentiator project, cell-based, rat KCNQ2 W236L, CHO, automated patch clamp. 10% of 940 active. shares compounds with KCNQ2 enhance. current increase over 3SD of negative controls (%), hits give high values, % at 25 µM. automated patch clamp current;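 active = current increase at least 3 SD of the untreated controls above them in both duplicate recordings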
# Numbers stand for hits; - = inactive; . = no result shown. An excerpt weighted towards active compounds, which were near 1.6% of everything screened.
SMILES,KCNQ2 enhance,KCNQ2 inh,Kir21 confirm,HEK293 Tl flux,others
CN(CC(=O)Nc1ccc(Cl)cc1)CC(=O)Nc1cccc(Br)c1,.,-,.,.,
CC1(C)CCc2cc(CN3CCN(c4ccccn4)CC3)ccc2O1,-,-,.,.,
O=c1c2cc(Br)ccc2nc(-c2cccc(C(F)(F)F)c2)n1O,28,-,-,611%,CHO-K1 ctr=-;KCNQ1 pot spec=-;KCNQ2 pot conf=92;Kir2-1 sel=14;KCNQ2 W236L pot=-
CN(C(=S)NCCN1CCOCC1)C(c1ccccc1)c1ccccc1,-,-,.,.,
Cc1csc(NC(=O)c2cc3c(s2)CCCC3)n1,7.3,-,-,-,CHO-K1 ctr=96;KCNQ1 pot spec=-;KCNQ2 pot conf=-;Kir2-1 sel=-;KCNQ2 W236L pot=-
CC(=O)Nc1ccc(CN2CCCC(C(=O)c3cccc(C(F)(F)F)c3)C2)cc1 (configuration not stated),.,-,.,.,
O=C(Nc1ccccc1C(=O)NC(Cc1ccccc1)C(=O)O)c1ccccc1 (configuration not stated),.,-,.,.,
Cc1ccc2nsnc2c1S(=O)(=O)Nc1cccc2nsnc12,6.13,-,-,237.5%,
CCc1ccc(NC(=O)C2CCCN2S(=O)(=O)c2ccc3c(c2)C(C)(C)C(=O)N3C)cc1 (configuration not stated),.,-,.,.,
CC(C)C(=O)O/N=C(\N)c1ccc(Oc2ccc(Cl)cc2)c([N+](=O)[O-])c1,-,-,.,.,
CCOC(=O)c1sc(=S)n(-c2ccccc2)c1NC(C)=O,7.5,-,.,.,CHO-K1 ctr=35;KCNQ1 pot spec=3.6;KCNQ2 pot conf=7.8;Kir2-1 sel=-;KCNQ2 W236L pot=-
CC(C)(C)CN1CCNC(=O)C1CC(=O)N1CCN(c2ccccc2)CC1 (configuration not stated),-,-,.,.,
Cc1cc(C)c(S(=O)(=O)/N=C2\C=C(Nc3ccc(C(=O)O)cc3)C(=O)c3ccccc32)c(C)c1,7.87,-,-,-,CHO-K1 ctr=9.1;KCNQ1 pot spec=-;KCNQ2 pot conf=-;Kir2-1 sel=-;KCNQ2 W236L pot=-
COc1ccc(Cl)cc1NS(=O)(=O)c1ccc(OC)c(OC)c1,.,-,51%,140%,
CCCOc1nc(C)cc(COC)c1C(N)=O,-,-,.,.,
Cc1ccc(C)c(OCc2cc(C(=O)N3C[C@@H](C)O[C@@H](C)C3)no2)c1,-,-,.,.,
COCCOC(=O)/C(=C/c1ccc(OC(=O)c2ccccc2)cc1)C(C)=O,-,-,.,.,
Cc1ccc(NC(=O)C2CC3CCC2C3)c(Br)c1 (configuration not stated),14,-,-,-,CHO-K1 ctr=17;KCNQ1 pot spec=-;KCNQ2 pot conf=32;Kir2-1 sel=-;KCNQ2 W236L pot=-
OC(CCN1CCCCC1)(c1ccccc1)C1CCCCC1 (configuration not stated),.,-,.,.,
Nc1nc(CN2CCN(c3ccccc3)CC2)nc(Nc2ccc(Cl)cc2)n1,-,-,.,.,
C=CCc1c(O)c(CC)cc2c(C)cc(=O)oc12,-,-,.,.,
Cc1ccc(S(=O)(=O)Nc2cccc(-c3ccc(N4CCCCCC4)nn3)c2)cc1,.,-,.,.,
